In PubChem BioAssay:
Records with an inconclusive call do not appear. The source made the active and inactive calls. Unless noted, cut-off not given; nearly all actives show AC50 up to about 26 µM.

Key:
[1] = viability loss in pontine glioma line – cell-based, SU-DIPG-XVII, MIPE5.0, CellTiter-Glo, qHTS, dose response (AID 1347060); conditions: CellTiter-Glo ATP luminescence;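 on AC50: cells exposed to compound for 48 hours before viability readout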
[2] = viability loss in pontine glioma line – cell-based, SU-DIPG-XIII, MIPE5.0, CellTiter-Glo, qHTS, dose response (AID 1347064; cut-off not given, nearly all actives have AC50 up to about 23 µM;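 on AC50: cells exposed to compound for 48 hours before the viability read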); conditions: CellTiter-Glo ATP luminescence
[3] = viability loss in pontine glioma line – cell-based, SU-DIPG-XXV, MIPE5.0, CellTiter-Glo, qHTS, dose response (AID 1347065); conditions: CellTiter-Glo ATP luminescence;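 further: cells exposed to compound for 48 hours before ATP readout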
[4] = JHH-DIPG-1 glioma cell viability, MIPE5.0 library, CellTiter-Glo luminescence, qHTS (AID 1347067); conditions: JHH-DIPG-1 glioma viability, CellTiter-Glo ATP luminescence;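 further: cells exposed to compound for 48 hours before readout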
[5] = growth inhibition of DIPG cells – cell-based, MIPE5.0 library, qHTS (AID 1347068; cut-off not given, nearly all actives have IC50 up to about 30 µM;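 on IC50: cells exposed to compound for 48 hours before viability readout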); conditions: SU-DIPG-XXV viability

COC(=O)N(CC(=O)O)Cc1cccc(OCc2nc(-c3ccc(Cl)cc3)oc2C)c1
inactive: outcome [1] | outcome [2] | outcome [3] | outcome [4] | outcome [5]

O=C(O)CNC(=O)c1ncc(-c2cccc(Cl)c2)cc1O
inactive: outcome [1] | outcome [2] | outcome [3] | outcome [4] | outcome [5]

CN1CC[C@@H](NC(=O)Nc2ccc(C#N)cc2)C[C@@H]1c1nc2ccccc2[nH]1
inactive: outcome [1] | outcome [2] | outcome [3] | outcome [4] | outcome [5]

O=C(NCC(=O)N1CCCC1)Nc1ccc2cnccc2c1
inactive: outcome [1] | outcome [2] | outcome [3] | outcome [4] | outcome [5]

CN1CCN(Cc2ccc(Nc3ncc(Cl)c(Nc4ccccc4S(=O)(=O)N(C)C)n3)cc2)CC1
active: AC50 [1] 191 nM | AC50 [2] 241 nM | AC50 [3] 135 nM | AC50 [4] 382 nM | IC50 [5] 382 nM

COc1ccc(S(=O)(=O)N2CCc3cccc(-c4ccncc4)c32)cc1
active: AC50 [1] 468 nM | AC50 [2] 295 nM | AC50 [3] 332 nM | AC50 [4] 332 nM | IC50 [5] 833 nM

COc1cc(OC)c(/C=C/S(=O)(=O)Cc2ccc(OC)c(OP(=O)(O)O)c2)c(OC)c1
active: AC50 [1] 41.7 nM | AC50 [2] 41.7 nM | AC50 [3] 74.2 nM | AC50 [4] 59 nM | IC50 [5] 74.2 nM

COc1ccc(S(=O)(=O)Nc2cc(-c3csc(C#N)c3)ccc2C)cc1
active: AC50 [1] 74.2 nM | AC50 [2] 166 nM | AC50 [3] 148 nM | AC50 [4] 93.4 nM | IC50 [5] 263 nM

Cc1ncc(NC(=O)c2cccc(C(F)(F)F)c2)cc1-c1cnc(OC2CCOCC2)c(N2CCOCC2)c1
active: AC50 [1] 9340 nM | AC50 [2] 5250 nM | AC50 [3] 14800 nM | AC50 [4] 4680 nM | IC50 [5] 18600 nM

CCCCNc1ncc2c(-c3ccc(F)cc3)nn(CC3CCC(N)CC3)c2n1 (stereo not given)
active: AC50 [1] 8110 nM | AC50 [2] 8110 nM | AC50 [3] 5120 nM | AC50 [4] 8110 nM | IC50 [5] 7230 nM

Cn1ncc(Cl)c1-c1cc(C(=O)N[C@H](CN)Cc2ccc(F)c(F)c2)sc1Cl
active: AC50 [1] 18600 nM | AC50 [2] 2350 nM | AC50 [3] 1320 nM | AC50 [4] 16600 nM | IC50 [5] 16600 nM

CN(Cc1ccc(/C=C/C(=O)NO)cc1)CC12CC3CC(CC(C3)C1)C2
active: AC50 [1] 833 nM | AC50 [2] 372 nM | AC50 [3] 263 nM | AC50 [4] 332 nM | IC50 [5] 2950 nM

O=C(CCCc1ccc2cccnc2n1)NCc1cc(-c2ccc(F)c(C(F)(F)F)c2)no1
inactive: outcome [1] | outcome [2] | outcome [3] | outcome [4] | outcome [5]

CO[C@@H]1COCC[C@@H]1N[C@@H]1CC[C@@](C(=O)N2CCc3ncc(C(F)(F)F)cc3C2)(C(C)C)C1
inactive: outcome [1] | outcome [2] | outcome [3] | outcome [4] | outcome [5]

C=C1C(=O)O[C@H]2C[C@H](C)C(/C=C/C(C)=O)=CC[C@H]12
active: AC50 [1] 4170 nM | AC50 [2] 2630 nM | AC50 [3] 4680 nM | AC50 [4] 3320 nM | IC50 [5] 7420 nM

COc1cc2c(Oc3ccc4[nH]c(C)cc4c3F)ccnc2cc1OCC1(N)CC1
active: AC50 [1] 3320 nM | AC50 [2] 2950 nM | AC50 [3] 2950 nM | AC50 [4] 5900 nM | IC50 [5] 16600 nM

C=C1C[C@@H]2CC[C@@]34C[C@H]5O[C@H]6[C@@H](O3)[C@H]3O[C@H](CC[C@@H]3O[C@H]6[C@H]5O4)CC(=O)C[C@@H]3[C@@H](OC)[C@@H](C[C@H](O)CN)O[C@H]3C[C@H]3O[C@@H](CC[C@@H]1O2)C[C@@H](C)C3=C
active: AC50 [1] 2.7 nM | AC50 [2] 42.8 nM | AC50 [3] 1.21 nM | AC50 [4] 9.59 nM | IC50 [5] 9.59 nM

Cc1ccc(S(=O)(=O)Nc2cc(-c3ccc(C#N)s3)ccc2C)cc1
active: AC50 [1] 46.8 nM | AC50 [2] 52.5 nM | AC50 [3] 33.2 nM | AC50 [4] 59 nM | IC50 [5] 66.1 nM

Cc1cc(OCCCc2c3n(c4c(-c5c(C)nn(C)c5C)c(Cl)ccc24)[C@H](C)CN(c2cn(C)c4ccc(C(=O)O)cc24)C3=O)cc(C)c1Cl
active: AC50 [1] 833 nM | AC50 [2] 5250 nM | AC50 [3] 468 nM | AC50 [4] 9340 nM | IC50 [5] 3720 nM

C[C@@H]1N=C(N)NC(N(C)C)=N1
inactive: outcome [1] | outcome [2] | outcome [3] | outcome [4] | outcome [5]

Cc1c(-c2c(-c3ccc(F)o3)sc3ncnc(O[C@@H](Cc4ccccc4OCc4ccnn4CC(F)(F)F)C(=O)O)c23)ccc(OCCN2CCN(C)CC2)c1Cl
active: AC50 [1] 295 nM | AC50 [2] 6610 nM | AC50 [3] 132 nM | AC50 [4] 3320 nM | IC50 [5] 1320 nM

Cc1cccc(Oc2cnc(=O)[nH]c2)c1
inactive: outcome [1] | outcome [2] | outcome [3] | outcome [4] | outcome [5]

C=CC(=O)N1CC[C@@H](Oc2nc(Nc3ccc(N4CCC(N5CCN(C)CC5)CC4)cc3)c(C(N)=O)nc2CC)C1
active: AC50 [1] 1150 nM | AC50 [2] 811 nM | AC50 [3] 910 nM | AC50 [4] 2290 nM | IC50 [5] 4560 nM

O=C(O)CCCCN(CCc1ccccc1OCc1ccc(CCc2ccccc2)cc1)Cc1ccc(C(=O)O)cc1
inactive: outcome [1] | outcome [2] | outcome [3] | outcome [4] | outcome [5]

CNC(=O)CCc1cc(-c2ccc(-c3ccc(C(F)(F)F)cc3)cc2)n(-c2ccc(N3CCNCC3)cc2)n1
active: AC50 [1] 5250 nM | AC50 [2] 7420 nM | AC50 [3] 2630 nM | AC50 [4] 3720 nM | IC50 [5] 9340 nM

NC[C@@](O)(c1ccc(Cl)cc1)c1ccc(-c2cn[nH]c2)cc1
inactive: outcome [1]
active: AC50 [2] 18600 nM | AC50 [3] 13200 nM | AC50 [4] 26300 nM | IC50 [5] 23500 nM
